Measurements published in PubChem BioAssay (Tox21).
Values joined by “and” are separate entries in the source; they are usually repeats but may differ in a detail not shown here. Identical values can stand only once. Inconclusive results are not listed. A structure can be active in one record and inactive in another. Active and inactive are the calls of the source. Unless noted, calls follow the shape of the dose curve; as a rule, active = well fitted curve in the direction sought with a large enough effect in the repeat runs; inconclusive = weak or mixed curves; inactive = no such curve, though single readings can be large; an effect the other way counts as inactive or inconclusive.

Key:
[1] = qHTS assay to test for compound auto fluorescence at 535 nm (green) in HEK293 cells (AID 720680)
[2] = qHTS assay to test for compound auto fluorescence at 535 nm (green) in HEK293 cell free culture (AID 720682)
Outline: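 Measurement is a direct plate read of green fluorescence (485 nm in, 535 nm out) after compound addition to serum-supplemented DMEM lacking cells, with fluorescein used to express intensities.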

[3] = qHTS assay to test for compound auto fluorescence at 590 nm (red) in HEK293 cell free culture (AID 720683)
Outline: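 Tox21 10K library compounds were pinned into cell-free DMEM with 10% FBS and fluorescence was read at excitation 540 nm. Activity is expressed as Rose Bengal sodium equivalency.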

[4] = qHTS assay to test for compound auto fluorescence at 590 nm (red) in HepG2 cell free culture (AID 720684)
Outline: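 Readout: intrinsic compound fluorescence at 590 nm emission after 540 nm excitation, scaled to Rose Bengal sodium. Matrix was cell-free MEM with 10% FBS; DMSO vehicle wells served as control.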

[5] = qHTS assay to test for compound auto fluorescence at 460 nm (blue) in HepG2 cell free culture (AID 720685)
Outline: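 Cell-free plates of MEM plus 10% FBS received 23 nL compound or DMSO vehicle; blue-channel (405/460 nm) intensity scored against triamterene as reference fluorophore.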

[6] = qHTS assay to test for compound auto fluorescence at 535 nm (green) in HepG2 cell free culture (AID 720686)
[7] = qHTS assay to test for compound auto fluorescence at 460 nm (blue) in HepG2 cells (AID 720687)
Outline: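 Cells (2,000/well in MEM with 10% FBS) attached overnight at 37 C, then were exposed to compound or DMSO for 1 hr at 37 C, 5% CO2. Fluorescence read at Ex/Em 405/460 nm, expressed as triamterene-equivalent signal.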

[8] = target: Glucocorticoid receptor (Homo sapiens) (UniProt P04150); test: qHTS assay to identify small molecule antagonists of the glucocorticoid receptor (GR) signaling pathway (AID 720692; active = well fitted inhibition curve with a large enough effect in the signal ratio in the repeat runs, not every such curve was filed as active; the % refers to the signal ratio; also: potency is read from the fitted curve at half-maximal effect)
Outline: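 In a 1536-well cell format, compounds were added 4 h after seeding GR-bla HeLa cells, together with dexamethasone at 5 nM final; reporter activity was measured by FRET-substrate fluorescence following 18 h at 37 C.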

[9] = qHTS assay for identifying genotoxic compounds that show differential cytotoxicity against isogenic chicken DT40 cell lines with known DNA damage response pathways - wild type cell line (AID 743012); also: nearly all actives have a fitted effect of over 60% in size; also: potency is read from the fitted curve at half-maximal effect
Outline: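 Viability of DNA repair-proficient chicken DT40 cells was assessed by CellTiter-Glo luminescence following 40 h compound exposure at 37 C/5% CO2.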

[10] = qHTS assay for identifying genotoxic compounds that show differential cytotoxicity against isogenic chicken DT40 cell lines with known DNA damage response pathways - Rev3 mutant cell line (AID 743014); also: nearly all actives have a fitted effect of over 55% in size; also: potency is read from the fitted curve at half-maximal effect
[11] = qHTS assay for identifying genotoxic compounds that show differential cytotoxicity against isogenic chicken DT40 cell lines with known DNA damage response pathways - Rad54/Ku70 mutant cell line (AID 743015); also: nearly all actives have a fitted effect of over 60% in size; also: potency is read from the fitted curve at half-maximal effect
[12] = qHTS assay to identify small molecule antagonists of the thyroid receptor (TR) signaling pathway - cell viability counter screen (AID 743064); also: nearly all actives have a fitted effect of over 50% in size; also: potency is read from the fitted curve at half-maximal effect
Outline: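 Compounds were tested on GH3.TRE-Luc cells in the presence of T3 at 1 nM final. Following 23.5 h at 37 °C, cell viability was quantified by CellTiter-Fluor.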

[13] = target: Glucocorticoid receptor (Homo sapiens) (UniProt P04150); test: qHTS assay to identify small molecule agonists of the glucocorticoid receptor (GR) signaling pathway (AID 720691; active = well fitted activation curve with a large enough effect in the signal ratio in the repeat runs, not every such curve was filed as active; the % refers to the signal ratio; also: potency is read from the fitted curve at half-maximal effect); conditions: GR-bla HeLa, beta-lactamase reporter ratio, 18 h; activation: at 62.4 µM (top of the series)
Outline: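 Compounds in DMSO, alongside positive controls, were added to GR-bla HeLa reporter cells and incubated 18 h at 37 C; GRE-driven beta-lactamase was detected by fluorescence after 2 h with FRET substrate at room temperature.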

[14] = qHTS assay to identify small molecule antagonists of the glucocorticoid receptor (GR) signaling pathway - cell viability counter screen (AID 720693); also: nearly all actives have a fitted effect of over 55% in size; also: potency is read from the fitted curve at half-maximal effect
[15] = qHTS assay to identify small molecule antagonists of the androgen receptor (AR) signaling pathway - cell viability counter screen (AID 743033; also: nearly all actives have a fitted effect of over 45% in size; also: potency is read from the fitted curve at half-maximal effect)
[16] = qHTS assay to identify small molecule antagonists of the androgen receptor (AR) signaling pathway using the MDA cell line - cell viability counter screen (AID 743041; also: nearly all actives have a fitted effect of over 45% in size; also: potency is read from the fitted curve at half-maximal effect)
Outline: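 qHTS viability read-out; MDA-kb2 AR-luc; R1881-stimulated; 16 h exposure at 37C, 0% CO2; CellTiter-Fluor, 30 min; fluorescence intensity.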

[17] = qHTS assay to test for compound auto fluorescence at 460 nm (blue) in HEK293 cell free culture (AID 720681)
Outline: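 Test compounds were pinned into cell-free culture medium (DMEM with 10% FBS) and fluorescence was read directly at Ex/Em 405/460 nm. Signals were expressed as fluorescence equivalents of triamterene, with DMSO vehicle as control.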

[18] = target: Androgen receptor (Homo sapiens) (UniProt P10275); test: qHTS assay to identify small molecule antagonists of the androgen receptor (AR) signaling pathway (AID 743035; active = well fitted inhibition curve with a large enough effect in the signal ratio in the repeat runs, not every such curve was filed as active; the % refers to the signal ratio)
Outline: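 Reporter HEK293 cells were exposed to compounds and R1881 overnight (16 h, 37C); beta-lactamase activity was then quantified by FRET fluorescence.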

[19] = target: Androgen receptor (Homo sapiens) (UniProt P10275); test: qHTS assay to identify small molecule agonists of the androgen receptor (AR) signaling pathway using the MDA cell line (AID 743040; also: nearly all actives have a fitted effect of over 20% in size)
Outline: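 Agonist activity is measured as luciferase luminescence in human MDA-kb2 cells whose MMTV reporter responds to both AR and GR. Compounds in DMSO incubate 16 h at 37C, 0% CO2, and ONE-Glo is read after 30 min.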

[20] = target: Androgen receptor (Homo sapiens) (UniProt P10275); test: qHTS assay to identify small molecule antagonists of the androgen receptor (AR) signaling pathway using the MDA cell line (AID 743042; also: nearly all actives have a fitted effect of over 55% in size; also: potency is read from the fitted curve at half-maximal effect)
Outline: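 MDA-kb2 cells (human breast carcinoma, stably carrying an MMTV-luciferase reporter responsive to AR and GR) were plated at 3,000 cells/well and preincubated 5 hr at 37C, then given compound plus R1881 agonist for 16 h. ONE-Glo luminescence was read.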
% is scaled to controls: 0 for no effect and ±100 for the full control effect.

Chain of Glucocorticoid receptor (Homo sapiens) (P04150 whole entry, looked up): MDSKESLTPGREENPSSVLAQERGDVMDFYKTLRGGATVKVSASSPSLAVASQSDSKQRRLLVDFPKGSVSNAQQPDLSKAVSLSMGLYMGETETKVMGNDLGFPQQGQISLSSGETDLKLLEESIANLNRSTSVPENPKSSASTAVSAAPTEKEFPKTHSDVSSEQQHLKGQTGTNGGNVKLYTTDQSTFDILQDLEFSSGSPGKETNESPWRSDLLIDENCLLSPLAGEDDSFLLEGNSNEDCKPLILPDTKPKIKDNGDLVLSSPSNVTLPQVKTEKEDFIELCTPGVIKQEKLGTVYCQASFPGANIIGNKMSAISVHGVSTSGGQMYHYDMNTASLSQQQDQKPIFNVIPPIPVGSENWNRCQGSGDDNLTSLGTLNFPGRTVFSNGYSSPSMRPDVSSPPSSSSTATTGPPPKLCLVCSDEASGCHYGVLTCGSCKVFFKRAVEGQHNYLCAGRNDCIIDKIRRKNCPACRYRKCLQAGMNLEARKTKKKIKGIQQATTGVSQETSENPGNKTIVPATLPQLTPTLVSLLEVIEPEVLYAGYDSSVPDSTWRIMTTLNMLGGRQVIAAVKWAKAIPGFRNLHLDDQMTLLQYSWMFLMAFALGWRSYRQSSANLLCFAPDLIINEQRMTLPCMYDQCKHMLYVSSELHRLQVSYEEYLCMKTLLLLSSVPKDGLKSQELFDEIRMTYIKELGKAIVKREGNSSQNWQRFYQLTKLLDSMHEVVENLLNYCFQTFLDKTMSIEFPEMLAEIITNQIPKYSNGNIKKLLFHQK
Chain of Androgen receptor (Homo sapiens) (P10275 whole entry, looked up): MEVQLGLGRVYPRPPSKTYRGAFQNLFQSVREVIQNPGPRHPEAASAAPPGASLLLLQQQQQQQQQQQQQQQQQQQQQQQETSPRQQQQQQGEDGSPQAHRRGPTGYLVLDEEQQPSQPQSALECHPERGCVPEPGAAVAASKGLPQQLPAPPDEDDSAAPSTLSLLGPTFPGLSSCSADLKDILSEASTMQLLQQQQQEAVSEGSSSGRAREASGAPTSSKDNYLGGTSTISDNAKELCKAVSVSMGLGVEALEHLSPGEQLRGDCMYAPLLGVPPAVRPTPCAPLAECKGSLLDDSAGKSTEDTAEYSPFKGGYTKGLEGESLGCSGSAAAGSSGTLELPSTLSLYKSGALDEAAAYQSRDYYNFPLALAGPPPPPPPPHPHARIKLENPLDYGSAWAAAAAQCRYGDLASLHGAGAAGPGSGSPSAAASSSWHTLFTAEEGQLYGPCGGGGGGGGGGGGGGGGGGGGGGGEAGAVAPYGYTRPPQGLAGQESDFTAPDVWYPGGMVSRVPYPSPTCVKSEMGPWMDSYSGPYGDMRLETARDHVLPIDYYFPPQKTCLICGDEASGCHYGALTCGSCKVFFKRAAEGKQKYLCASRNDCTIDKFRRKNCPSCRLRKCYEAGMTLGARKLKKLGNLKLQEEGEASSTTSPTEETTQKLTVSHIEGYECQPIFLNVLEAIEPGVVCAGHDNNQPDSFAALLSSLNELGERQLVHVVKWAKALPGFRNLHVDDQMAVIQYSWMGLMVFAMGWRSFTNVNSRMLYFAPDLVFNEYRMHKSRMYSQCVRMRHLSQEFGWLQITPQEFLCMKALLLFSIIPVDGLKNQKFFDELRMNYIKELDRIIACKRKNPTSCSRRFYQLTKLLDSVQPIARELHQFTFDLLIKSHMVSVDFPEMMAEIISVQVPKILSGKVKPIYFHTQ

N#Cc1c[nH]cc1-c1cccc2c1OC(F)(F)O2
inactive: outcome [1] | outcome [2] | outcome [3] | outcome [4] | Potency [5] | Potency [6] | Potency [7]
active: Potency [8] 9.77 µM | Potency [9] 13.7 µM | Potency [10] 8.63 µM | Potency [11] 13.7 µM | Potency [12] 27.3 µM

Oc1cccc(Cl)c1Cl
inactive: outcome [1] | outcome [2] | outcome [3] | outcome [4] | Potency [5] | Potency [6] | Potency [7] | Potency [13] | Potency [8] | Potency [14] | Potency [9] | Potency [15] | Potency [16]

Cc1c([N+](=O)[O-])c(C)c([N+](=O)[O-])c(C(C)(C)C)c1[N+](=O)[O-]
active: Potency [9] 68.6 µM | Potency [10] 68.6 µM
inactive: outcome [1] | outcome [2] | outcome [3] | outcome [4] | Potency [5] | Potency [6] | Potency [7] | Potency [13] | Potency [8] | Potency [14] | Potency [15] | Potency [16]

c1cc[n+]2c(c1)-c1cccc[n+]1CC2
active: Potency [9] 3.35 µM | Potency [10] 3.35 µM | Potency [11] 2.37 µM
inactive: outcome [1] | outcome [2] | outcome [3] | outcome [4] | Potency [5] | Potency [6] | Potency [7] | Potency [13] | Potency [8] | Potency [14] | Potency [16] | Potency [12]

O=P(Cl)(Cl)Cl
inactive: outcome [1] | outcome [2] | outcome [3] | outcome [4] | Potency [5] | Potency [6] | Potency [7] | Potency [13] | Potency [8] | Potency [14] | Potency [9] | Potency [10] | Potency [11] | Potency [15] | Potency [16] | Potency [12]

Oc1ccc(Cl)c(Cl)c1
inactive: outcome [1] | outcome [2] | outcome [3] | outcome [4] | Potency [5] | Potency [6] | Potency [7] | Potency [14] | Potency [9] | Potency [10] | Potency [11] | Potency [15] | Potency [16] | Potency [12]

ClSC(Cl)(Cl)Cl
inactive: outcome [1] | outcome [2] | outcome [3] | outcome [4] | Potency [5] | Potency [6] | Potency [7] | Potency [14] | Potency [9] | Potency [10] | Potency [15] | Potency [16] | Potency [12]

O=C(NC(=O)c1ccccc1Cl)Nc1ccc(OC(F)(F)F)cc1
inactive: Potency [17] | outcome [2] | outcome [3] | outcome [4] | Potency [5] | Potency [6] | Potency [7] | Potency [13] | Potency [8] | Potency [14] | Potency [9] | Potency [11] | Potency [15] | Potency [18] | outcome [19] | Potency [16] | Potency [20] | Potency [12]

O=S1(=O)OCC2C(CO1)C1(Cl)C(Cl)=C(Cl)C2(Cl)C1(Cl)Cl (configuration not stated)
active: Potency [8] 17.4 µM | Potency [9] 24.3 µM | Potency [10] 10.9 µM | Potency [11] 27.3 µM | Potency [12] 54.5 µM
inactive: outcome [1] | outcome [2] | outcome [3] | outcome [4] | Potency [5] | Potency [6] | Potency [7] | Potency [13]

CNC(=O)CSP(=O)(OC)OC
inactive: outcome [1] | outcome [2] | outcome [3] | Potency [5] | Potency [6] | Potency [7] | Potency [13] | Potency [8] | Potency [14] | Potency [9] | Potency [11] | Potency [15] | Potency [16] | Potency [12]

CCN(CC)C(=S)S
active: Potency [11] 5.31 µM and 5.42 µM and 486 nM | Potency [12] 1.19 µM
inactive: outcome [1] | outcome [2] | outcome [3] | Potency [5] | Potency [6] | Potency [7] | Potency [8] | Potency [14]
inactive and 4.9 µM (active): Potency [13]

C1=CCC=C1
inactive: outcome [1] | outcome [2] | outcome [3] | outcome [4] | Potency [6] | Potency [14] | Potency [9] | Potency [10] | Potency [11] | Potency [15] | Potency [16] | Potency [12]

C=CC(=O)[O][Sn]([CH2]CCC)([CH2]CCC)[CH2]CCC
inactive: outcome [1] | outcome [2] | outcome [3] | outcome [4] | Potency [5] | Potency [6] | Potency [7] | outcome [19]
active: Potency [14] 1.55 µM | Potency [10] 0.864 µM | Potency [11] 0.686 µM | Potency [15] 1.23 µM | Potency [16] 2.17 µM | Potency [20] 1.72 µM | Potency [12] 0.969 µM

CCCCC/C=C\C/C=C\C/C=C\C/C=C\CCCC(=O)NCC(=O)O
inactive: fluorescence, % of fluorescein [1] -0.212% [at 3.72 µM] | activity change [2] 0.0424% [at 3.72 µM] | fluorescence, % of fluorescent control [3] 0.173% [at 3.72 µM] | fluorescence, % of Rose Bengal [4] 0.0912% [at 3.72 µM] | fluorescence, % of fluorescent control [5] -0.0542% [at 3.72 µM] | fluorescence, % of fluorescein control [6] 0.0024% [at 3.72 µM] | fluorescence, % of fluorescent control [7] -0.108% [at 3.72 µM] | activation [13] 0.54% [at 6.9 µM] | activity change, negative = inhibition [8] 22.5% [at 7.04 µM] | viability change, negative = cytotoxic [14] -8.97% [at 7.04 µM] | activity change, negative = cytotoxicity [11] 4.36% [at 8.55 µM] | viability change, negative = cytotoxic [16] -2.98% [at 8.47 µM] | activity change, negative = cytotoxic [12] 12.7% [at 8.44 µM]

CO/N=C(/C1=NOCCO1)c1ccccc1Oc1ncnc(Oc2ccccc2Cl)c1F
active: Potency [9] 0.0306 µM | Potency [10] 0.0544 µM | Potency [11] 0.0153 µM | Potency [15] 6.91 µM | Potency [16] 30.6 µM
inactive: outcome [1] | outcome [2] | outcome [4] | Potency [5] | Potency [6] | Potency [7] | Potency [13] | Potency [8]

COc1ccc2[nH]cc(CCN(C(C)C)C(C)C)c2c1
inactive: outcome [1] | outcome [2] | outcome [3] | outcome [4] | Potency [5] | Potency [6] | Potency [7] | Potency [13] | Potency [14] | Potency [15] | Potency [16]
